This is a sample that favours compounds with a hit; in the whole collection about 4.7% have one here.
D1 antag: Antagonist of Human D 1 Dopamine Receptor: qHTS. activity change, negative = inhibition, % at 10 µM. HEK293 TREx D1 cells, calcium flux, dopamine EC80; stronger effect = lower value. 3.2% of 360,000 active; in the data active means activity change below about -30%; further: on the % scale 0 is the no-effect control and ±100 the full control effect
Target sequence (P21728 whole entry, looked up): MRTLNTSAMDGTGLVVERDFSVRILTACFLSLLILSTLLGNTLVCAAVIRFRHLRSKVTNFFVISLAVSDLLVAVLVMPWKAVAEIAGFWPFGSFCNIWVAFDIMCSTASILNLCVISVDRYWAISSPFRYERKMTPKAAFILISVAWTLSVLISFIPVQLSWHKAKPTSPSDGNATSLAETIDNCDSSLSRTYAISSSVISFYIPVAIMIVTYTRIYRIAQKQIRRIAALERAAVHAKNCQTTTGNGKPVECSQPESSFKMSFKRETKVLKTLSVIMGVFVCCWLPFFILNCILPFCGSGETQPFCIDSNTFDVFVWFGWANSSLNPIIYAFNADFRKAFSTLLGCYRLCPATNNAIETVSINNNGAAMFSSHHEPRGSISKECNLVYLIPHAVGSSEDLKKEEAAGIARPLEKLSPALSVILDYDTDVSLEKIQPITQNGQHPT
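Kinetic fluorescence of a calcium dye serves as the read-out. D1-expressing Hek293 Trex cells, induced overnight at 30 C, are exposed to compound for 180 s before an EC80 dopamine addition, then read 180 s further.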
D1 agonist: Allosteric Agonists of the Human D1 Dopamine Receptor: qHTS. HEK293 T-REx D1 cells, calcium flux, agonist mode. AID 504660, 2011. 1% of 360,000 active. activation, % at 2 µM. D(1A) dopamine receptor (Homo sapiens), P21728; further: 0% is about no effect
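Inducible HEK293 T-REx D1 cells, force-coupled to calcium signalling, were plated at 4000 cells/well with tetracycline and held overnight at 30 C. After no-wash calcium dye loading, compound-evoked calcium rise over 180 s flagged agonists.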
TRHR agonist: qHTS for Small Molecule Agonists and Allosteric Enhancers of Human TRH Receptor: Primary Screen for Agonists | Thyrotropin-releasing hormone receptor (Homo sapiens), P34981 | TRHR cells, calcium flux fluo-8, FDSS agonist mode | activation, % at 2 µM | 0.18% of 360,000 active | AID 493084, 2011; further: 0% is about no effect
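Agonist-mode FDSS calcium read (Ex 480/Em 530, 1 s cycles) in 1536-well TRHR cells with fluo-8 dye, after 10-cycle baseline and 23 nL compound addition; TRH at EC20 (10 nM final) added afterwards for the enhancer phase.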
D1 potentiator: Potentiators of Human D1 Dopamine Receptor: qHTS; 0.036% of 360,000 active; HEK293 TREx D1 cells, calcium flux, dopamine EC20 potentiation; potentiation, % at 10 µM; in the data active means potentiation above about 30%; further: 0% is about no effect
TRHR PAM: qHTS for Small Molecule Agonists and Allosteric Enhancers of Human TRH Receptor: Primary Screen for Enhancers. Thyrotropin-releasing hormone receptor (Homo sapiens), P34981. TRHR cells, fluo-8 calcium fluorescence, EC20 TRH enhancement. enhancement, % at 2 µM. 0.66% of 360,000 active. AID 493056, 2011; in the data active means enhancement above about 30%; further: 0% is about no effect
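Enhancer read-out: after compound pinning and an initial kinetic agonist-mode read, an EC20 of TRH (10 nM final) was injected and fluo-8 calcium signal (Ex 480/Em 530) followed at 1 s/cycle for 100 cycles in TRHR-expressing cells.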
Starred values were filed as active, the others as inactive. Unless noted, no stated cut-off is given here; in the data, active means activation above about 30%; inactive means the rest.

SMILES	D1 antag	D1 agonist	TRHR agonist	D1 potentiator	TRHR PAM
CCOC(=O)c1sc(NC(=O)C(C)Sc2nc(-c3ccccc3)cc(C(F)(F)F)n2)c(C(=O)OC)c1C (configuration not stated)	12	2	1	8	8
O=c1[nH]nc(SCc2ccccc2)n1C1CC2C=CC1C2 (configuration not stated)	-32*	12	3	-3	2
CCc1ccccc1Nc1cc(C(=O)NC2CCC(C)CC2)c2ccccc2n1 (configuration not stated)	-6	1	0	0	1
Fc1ccccc1NC(=S)N(CCN1CCCCCC1)Cc1cccs1	-32*	5	0	-11	1
CCn1cc(C(=O)NCCC(C)C)c(=O)c2cc(S(=O)(=O)N(C)C3CCCCC3)ccc21	4	2	0	1	7
COc1cccc(CNC(=O)CN2CCC(c3nc4ccc(C)cc4[nH]3)CC2)c1	-38*	0	-1	-2	1
COCCN1Cc2cccc(C(=O)Nc3ccc(C)cc3C)c2C1=O	1	4	0	2	10
Cn1c(=O)oc2cc(S(=O)(=O)N3CCc4ccccc43)ccc21	5	38*	3	-6	-7
COCCCNC(=O)C1CCN(C(=O)c2cc3sccc3n2Cc2ccc(Cl)cc2)CC1	-39*	11	0	-5	15
O=C(O)CC/C(=N/NC(=O)CNC(=O)C(c1ccccc1)c1ccccc1)c1ccccc1	-34*	4	-1	-10	-3
Cc1ccc(Cn2ccsc2=NC(=O)COC(=O)C(C)C)cc1	-48*	0	1	-1	1
O=c1c2cnn(-c3ccccc3)c2ncn1Cc1ccccn1	-41*	3	0	8	-2
Cc1cc(C)cc(NC(=O)CCCCCN2C(=O)[C@@H]3Cc4ccccc4CN3C2=O)c1	-40*	0	1	-4	12
CCC(NC(=O)CCC(=O)N1CCN(S(=O)(=O)c2ccc(C)cc2)CC1)c1ccc(C)cc1 (configuration not stated)	8	0	-1	5	-6
CN(C)C(=O)c1ccc(NC(=O)c2cc(-c3ccco3)nc3ccccc23)cc1	12	4	0	3	1
CCN(Cc1ccccc1)C(=O)C(C)OC(=O)c1cc(S(=O)(=O)Nc2c(C)n(C)n(-c3ccccc3)c2=O)ccc1C (configuration not stated)	-69*	1	-1	-1	7
CCOC(=O)N1CCN(S(=O)(=O)/C=C/c2ccccc2)CC1	10	1	0	-8	-4
O=C(Nc1ccncc1)Nc1ccc(Br)cc1Cl	-34*	4	1	-7	-4
CCc1cc2c(COC(=O)c3cccc(S(C)(=O)=O)c3)cc(=O)oc2cc1O	-10	3	0	-3	-1
COc1ccc(NC(=S)Nc2cc(-c3ccccc3)[nH]n2)cc1Cl	-79*	2	0	-3	-5
Cc1cc2c(s1)c1cnn(Cc3ccc(C(=O)O)cc3)c(=O)c1n2C	-5	7	0	5	8
CNC(=O)CSc1nnc(-c2cccc(S(=O)(=O)N3CCOCC3)c2)n1-c1ccc(F)cc1	-19	1	1	-7	-3
CCc1noc(C)c1C(=O)N1CCN(S(=O)(=O)c2cc(C)ccc2C)CC1	-31*	-1	0	11	-6
CC(Oc1ccccc1)C(=O)N=Nc1c(O)[nH]c2ccc(Br)cc12 (configuration not stated)	-36*	0	-1	-5	-8
O=C(CSc1nnc2ccc3ccccc3n12)Nc1ccccc1Cl	-14	-1	-1	0	-4
COc1cccc(C2CC(C(F)(F)F)n3ncc(C(=O)NC(C)(C)C)c3N2)c1 (configuration not stated)	5	0	0	5	-3
COc1ccc(CN/C(C)=C(/C#N)C(N)=O)cc1OC	-66*	2	0	-5	5
Cc1nn(C2CCS(=O)(=O)C2)c(Cl)c1/C=C/C(=O)OCC(N)=O (configuration not stated)	-15	2	1	-7	33*
CCCNC(=O)CSc1ccc(S(=O)(=O)N2CCCC2)cn1	-34*	0	0	2	6
Cc1cccc(NC(=O)CSc2nc(-c3cccs3)nc3cc(=O)[nH]n23)c1	-4	2	0	2	-4

Source: PubChem
